In ChEMBL document CHEMBL1961873, “Compounds: GSK PKIS; Assays: Nanosyn kinase panel” (2012) one finds inhibition data, which are given here for two compounds.

Assay [1] addresses Protein kinase C gamma type (Homo sapiens) (UniProt P05129). The note with it: at 1 µM.
Assay [2] concerns the target T1, Protein kinase C iota type (Homo sapiens) (UniProt P41743).
T1 sequence (whole entry): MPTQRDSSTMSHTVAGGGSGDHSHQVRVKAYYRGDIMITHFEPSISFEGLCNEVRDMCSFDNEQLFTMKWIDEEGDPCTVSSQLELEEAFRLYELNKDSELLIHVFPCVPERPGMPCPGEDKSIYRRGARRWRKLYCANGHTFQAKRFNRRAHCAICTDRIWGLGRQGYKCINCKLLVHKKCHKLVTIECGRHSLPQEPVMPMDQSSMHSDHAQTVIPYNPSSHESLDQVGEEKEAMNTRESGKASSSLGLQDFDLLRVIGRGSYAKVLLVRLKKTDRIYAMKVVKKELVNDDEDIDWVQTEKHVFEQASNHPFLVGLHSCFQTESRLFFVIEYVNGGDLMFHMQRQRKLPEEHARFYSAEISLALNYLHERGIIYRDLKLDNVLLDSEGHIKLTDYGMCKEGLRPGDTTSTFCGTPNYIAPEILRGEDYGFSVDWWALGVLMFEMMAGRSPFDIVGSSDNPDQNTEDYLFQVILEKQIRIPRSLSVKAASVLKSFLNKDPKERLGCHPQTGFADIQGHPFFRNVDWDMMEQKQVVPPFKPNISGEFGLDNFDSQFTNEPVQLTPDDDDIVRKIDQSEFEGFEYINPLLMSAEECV
The note with it: at 0.1 µM.

The target in assay [3] is T1, Protein kinase C iota type (Homo sapiens). The note with it: at 1 µM.
Assay [4] has as its target Protein kinase C theta type (Homo sapiens) (UniProt Q04759). The note with it: at 0.1 µM.
For assay [5] the target is unchanged. The note with it: at 1 µM.
For assay [6], the target named is Protein kinase C beta type (Homo sapiens) (UniProt P05771). The note with it: at 0.1 µM.
The target is the same in assay [7]. The note with it: at 1 µM.
In assay [8] the target is T2, Serine/threonine-protein kinase D1 (Homo sapiens) (UniProt Q15139).
T2 sequence (whole entry): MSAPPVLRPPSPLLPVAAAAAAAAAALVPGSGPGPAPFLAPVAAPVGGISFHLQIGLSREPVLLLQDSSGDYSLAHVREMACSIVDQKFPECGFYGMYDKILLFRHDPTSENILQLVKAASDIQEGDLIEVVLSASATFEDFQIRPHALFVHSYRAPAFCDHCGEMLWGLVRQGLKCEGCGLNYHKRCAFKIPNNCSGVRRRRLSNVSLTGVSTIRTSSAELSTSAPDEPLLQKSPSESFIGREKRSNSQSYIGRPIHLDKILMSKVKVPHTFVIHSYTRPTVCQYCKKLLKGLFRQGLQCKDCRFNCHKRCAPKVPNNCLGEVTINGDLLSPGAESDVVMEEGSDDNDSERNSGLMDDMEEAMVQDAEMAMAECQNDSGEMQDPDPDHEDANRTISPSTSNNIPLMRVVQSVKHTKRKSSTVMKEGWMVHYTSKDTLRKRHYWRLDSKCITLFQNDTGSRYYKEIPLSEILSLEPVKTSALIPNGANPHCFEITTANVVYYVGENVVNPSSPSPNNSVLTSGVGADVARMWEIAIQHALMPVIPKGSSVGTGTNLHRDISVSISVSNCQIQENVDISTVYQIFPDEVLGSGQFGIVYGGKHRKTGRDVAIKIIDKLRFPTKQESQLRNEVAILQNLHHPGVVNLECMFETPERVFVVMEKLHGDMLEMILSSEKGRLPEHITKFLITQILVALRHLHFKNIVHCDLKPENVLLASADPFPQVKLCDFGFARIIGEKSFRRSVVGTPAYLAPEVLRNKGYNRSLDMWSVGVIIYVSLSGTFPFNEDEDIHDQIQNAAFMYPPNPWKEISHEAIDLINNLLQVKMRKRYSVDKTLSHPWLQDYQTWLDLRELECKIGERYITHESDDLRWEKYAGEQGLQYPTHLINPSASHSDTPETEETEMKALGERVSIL
The note with it: at 0.1 µM.

Assay [9] addresses T2, Serine/threonine-protein kinase D1 (Homo sapiens). The note with it: at 1 µM.
Assay [10] addresses T3, Serine/threonine-protein kinase D2 (Homo sapiens) (UniProt Q9BZL6).
T3 sequence (whole entry): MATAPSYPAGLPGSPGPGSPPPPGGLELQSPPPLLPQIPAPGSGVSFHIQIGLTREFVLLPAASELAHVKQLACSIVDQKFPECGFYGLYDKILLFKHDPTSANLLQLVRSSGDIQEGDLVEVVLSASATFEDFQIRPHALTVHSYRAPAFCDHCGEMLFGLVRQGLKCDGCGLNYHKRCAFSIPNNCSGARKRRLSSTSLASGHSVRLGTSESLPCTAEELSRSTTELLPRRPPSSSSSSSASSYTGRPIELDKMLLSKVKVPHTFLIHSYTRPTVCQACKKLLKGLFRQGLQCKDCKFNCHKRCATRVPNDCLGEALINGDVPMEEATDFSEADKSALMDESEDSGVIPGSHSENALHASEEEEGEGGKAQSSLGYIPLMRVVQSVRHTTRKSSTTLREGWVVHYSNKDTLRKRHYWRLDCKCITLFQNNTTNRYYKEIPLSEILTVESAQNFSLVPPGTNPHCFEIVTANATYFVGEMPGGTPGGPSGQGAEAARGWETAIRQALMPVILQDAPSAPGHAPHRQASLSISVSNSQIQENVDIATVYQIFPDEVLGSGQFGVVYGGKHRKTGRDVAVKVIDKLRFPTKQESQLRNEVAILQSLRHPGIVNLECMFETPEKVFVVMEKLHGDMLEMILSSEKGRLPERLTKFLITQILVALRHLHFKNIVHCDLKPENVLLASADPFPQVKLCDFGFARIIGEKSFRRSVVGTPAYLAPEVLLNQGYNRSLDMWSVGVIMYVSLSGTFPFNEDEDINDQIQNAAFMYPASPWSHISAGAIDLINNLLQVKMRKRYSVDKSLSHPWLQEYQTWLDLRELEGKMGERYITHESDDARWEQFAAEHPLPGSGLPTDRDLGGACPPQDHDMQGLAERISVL
The note with it: at 0.1 µM.

The target of assay [11] is T3, Serine/threonine-protein kinase D2 (Homo sapiens). The note with it: at 1 µM.
In assay [12] the target is T4, Serine/threonine-protein kinase D3 (Homo sapiens) (UniProt O94806).
T4 sequence (whole entry): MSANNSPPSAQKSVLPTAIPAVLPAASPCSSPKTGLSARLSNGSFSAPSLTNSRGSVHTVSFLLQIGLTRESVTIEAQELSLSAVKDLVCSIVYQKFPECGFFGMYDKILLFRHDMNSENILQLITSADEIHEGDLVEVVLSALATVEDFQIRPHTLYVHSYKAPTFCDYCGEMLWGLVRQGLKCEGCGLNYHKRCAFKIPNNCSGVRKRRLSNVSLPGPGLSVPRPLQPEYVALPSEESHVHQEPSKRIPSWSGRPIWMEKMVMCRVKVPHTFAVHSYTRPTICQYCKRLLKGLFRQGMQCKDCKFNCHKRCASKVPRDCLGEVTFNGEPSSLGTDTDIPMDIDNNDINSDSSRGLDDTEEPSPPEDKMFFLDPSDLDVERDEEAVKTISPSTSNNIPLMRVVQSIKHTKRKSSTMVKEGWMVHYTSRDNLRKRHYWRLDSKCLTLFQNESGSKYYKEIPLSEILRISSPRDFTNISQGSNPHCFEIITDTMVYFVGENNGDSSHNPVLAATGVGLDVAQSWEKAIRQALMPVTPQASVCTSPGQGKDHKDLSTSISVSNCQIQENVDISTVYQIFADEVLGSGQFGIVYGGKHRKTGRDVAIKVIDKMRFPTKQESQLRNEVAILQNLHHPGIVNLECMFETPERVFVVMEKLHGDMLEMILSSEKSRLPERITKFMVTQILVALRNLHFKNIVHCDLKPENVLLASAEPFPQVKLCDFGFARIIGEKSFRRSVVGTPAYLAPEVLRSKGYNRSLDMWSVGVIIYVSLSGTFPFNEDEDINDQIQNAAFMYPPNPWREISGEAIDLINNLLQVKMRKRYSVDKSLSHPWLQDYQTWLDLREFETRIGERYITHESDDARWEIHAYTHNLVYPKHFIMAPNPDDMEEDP
The note with it: at 0.1 µM.

Assay [13] deals with T4, Serine/threonine-protein kinase D3 (Homo sapiens). The note with it: at 1 µM.
In assay [14] the target is T5, cGMP-dependent protein kinase 1 (Homo sapiens) (UniProt Q13976).
T5 sequence (whole entry): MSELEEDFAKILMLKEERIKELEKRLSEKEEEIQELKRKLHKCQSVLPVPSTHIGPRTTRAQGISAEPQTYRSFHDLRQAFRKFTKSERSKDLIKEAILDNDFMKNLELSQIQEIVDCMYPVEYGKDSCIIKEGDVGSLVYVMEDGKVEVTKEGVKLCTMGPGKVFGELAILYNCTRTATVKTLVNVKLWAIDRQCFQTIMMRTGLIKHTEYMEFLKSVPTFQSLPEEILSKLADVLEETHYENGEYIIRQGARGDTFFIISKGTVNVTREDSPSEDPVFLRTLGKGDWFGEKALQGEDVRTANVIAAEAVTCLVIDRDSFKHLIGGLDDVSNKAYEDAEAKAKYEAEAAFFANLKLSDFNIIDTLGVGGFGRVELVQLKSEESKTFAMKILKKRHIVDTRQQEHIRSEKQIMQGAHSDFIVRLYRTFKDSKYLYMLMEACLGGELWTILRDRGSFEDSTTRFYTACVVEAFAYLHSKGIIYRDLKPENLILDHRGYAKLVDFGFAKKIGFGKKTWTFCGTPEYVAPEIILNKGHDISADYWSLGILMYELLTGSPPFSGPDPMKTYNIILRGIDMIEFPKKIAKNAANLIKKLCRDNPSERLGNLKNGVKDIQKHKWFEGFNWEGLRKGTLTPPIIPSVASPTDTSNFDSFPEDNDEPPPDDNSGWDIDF
The note with it: at 0.1 µM.

In assay [15] the target is T5, cGMP-dependent protein kinase 1 (Homo sapiens). The note with it: at 1 µM.
Assay [16] deals with T6, cGMP-dependent protein kinase 2 (Homo sapiens) (UniProt Q13237).
T6 sequence (whole entry): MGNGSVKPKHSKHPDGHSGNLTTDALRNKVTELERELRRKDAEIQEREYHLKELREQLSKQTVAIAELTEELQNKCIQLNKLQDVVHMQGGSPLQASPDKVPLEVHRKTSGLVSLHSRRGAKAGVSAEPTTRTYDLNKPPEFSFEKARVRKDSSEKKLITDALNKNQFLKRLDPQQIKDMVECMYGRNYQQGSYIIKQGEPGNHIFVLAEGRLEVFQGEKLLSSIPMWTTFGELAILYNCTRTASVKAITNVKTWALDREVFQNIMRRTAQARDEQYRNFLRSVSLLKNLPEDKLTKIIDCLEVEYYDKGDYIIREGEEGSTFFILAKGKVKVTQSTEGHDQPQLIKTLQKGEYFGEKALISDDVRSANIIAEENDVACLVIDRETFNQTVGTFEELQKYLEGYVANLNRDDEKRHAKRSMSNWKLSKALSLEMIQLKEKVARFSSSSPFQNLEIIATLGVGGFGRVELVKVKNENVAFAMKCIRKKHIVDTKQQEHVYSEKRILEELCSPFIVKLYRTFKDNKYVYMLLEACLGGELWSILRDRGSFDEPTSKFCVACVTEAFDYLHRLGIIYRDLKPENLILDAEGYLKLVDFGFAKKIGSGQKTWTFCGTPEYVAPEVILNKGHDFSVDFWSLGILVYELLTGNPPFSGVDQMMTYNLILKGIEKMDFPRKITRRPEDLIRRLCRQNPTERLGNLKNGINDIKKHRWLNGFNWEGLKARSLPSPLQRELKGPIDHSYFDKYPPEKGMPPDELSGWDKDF
The note with it: at 0.1 µM.

The target in assay [17] is T6, cGMP-dependent protein kinase 2 (Homo sapiens). The note with it: at 1 µM.
Assay [18] addresses T7, cAMP-dependent protein kinase catalytic subunit PRKX (Homo sapiens) (UniProt P51817).
T7 sequence (whole entry): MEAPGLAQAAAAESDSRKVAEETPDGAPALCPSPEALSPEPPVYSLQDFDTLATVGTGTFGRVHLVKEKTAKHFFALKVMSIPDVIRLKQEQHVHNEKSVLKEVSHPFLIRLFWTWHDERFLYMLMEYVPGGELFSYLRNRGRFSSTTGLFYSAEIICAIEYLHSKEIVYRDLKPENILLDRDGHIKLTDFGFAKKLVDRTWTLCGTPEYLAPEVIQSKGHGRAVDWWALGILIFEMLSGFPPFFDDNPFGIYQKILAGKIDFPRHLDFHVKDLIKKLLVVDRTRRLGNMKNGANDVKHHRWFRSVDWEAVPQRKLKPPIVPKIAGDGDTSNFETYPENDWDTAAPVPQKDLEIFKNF
The note with it: at 0.1 µM.

Assay [19] concerns the target T7, cAMP-dependent protein kinase catalytic subunit PRKX (Homo sapiens). The note with it: at 1 µM.
In assay [20] the target is Rho-associated protein kinase 1 (Homo sapiens) (UniProt Q13464). The note with it: at 0.1 µM.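 Also: values are mean percent inhibition of ROCK1.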

Each structure is given as a SMILES string.

Protein kinase C theta type (Homo sapiens), sequence (Q04759 whole entry, looked up): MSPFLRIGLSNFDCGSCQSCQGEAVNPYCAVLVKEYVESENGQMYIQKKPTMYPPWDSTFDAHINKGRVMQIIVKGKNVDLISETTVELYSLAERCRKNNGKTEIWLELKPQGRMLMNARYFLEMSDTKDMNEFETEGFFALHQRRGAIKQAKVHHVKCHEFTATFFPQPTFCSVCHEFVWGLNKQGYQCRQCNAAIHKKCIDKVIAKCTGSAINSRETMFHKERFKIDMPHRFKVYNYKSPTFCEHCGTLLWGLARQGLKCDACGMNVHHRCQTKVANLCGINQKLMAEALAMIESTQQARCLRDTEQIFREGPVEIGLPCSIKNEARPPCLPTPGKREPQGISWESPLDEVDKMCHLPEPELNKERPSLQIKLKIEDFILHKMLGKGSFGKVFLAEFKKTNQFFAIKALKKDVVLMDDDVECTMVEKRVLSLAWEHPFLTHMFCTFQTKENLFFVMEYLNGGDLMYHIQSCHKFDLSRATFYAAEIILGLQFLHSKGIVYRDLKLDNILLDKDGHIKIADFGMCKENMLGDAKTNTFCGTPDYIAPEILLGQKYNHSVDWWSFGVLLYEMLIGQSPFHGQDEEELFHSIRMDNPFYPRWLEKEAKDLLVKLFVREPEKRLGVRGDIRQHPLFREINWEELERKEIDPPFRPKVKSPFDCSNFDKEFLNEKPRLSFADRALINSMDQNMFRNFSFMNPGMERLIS
Protein kinase C beta type (Homo sapiens), sequence (P05771 2-671 limits assumed): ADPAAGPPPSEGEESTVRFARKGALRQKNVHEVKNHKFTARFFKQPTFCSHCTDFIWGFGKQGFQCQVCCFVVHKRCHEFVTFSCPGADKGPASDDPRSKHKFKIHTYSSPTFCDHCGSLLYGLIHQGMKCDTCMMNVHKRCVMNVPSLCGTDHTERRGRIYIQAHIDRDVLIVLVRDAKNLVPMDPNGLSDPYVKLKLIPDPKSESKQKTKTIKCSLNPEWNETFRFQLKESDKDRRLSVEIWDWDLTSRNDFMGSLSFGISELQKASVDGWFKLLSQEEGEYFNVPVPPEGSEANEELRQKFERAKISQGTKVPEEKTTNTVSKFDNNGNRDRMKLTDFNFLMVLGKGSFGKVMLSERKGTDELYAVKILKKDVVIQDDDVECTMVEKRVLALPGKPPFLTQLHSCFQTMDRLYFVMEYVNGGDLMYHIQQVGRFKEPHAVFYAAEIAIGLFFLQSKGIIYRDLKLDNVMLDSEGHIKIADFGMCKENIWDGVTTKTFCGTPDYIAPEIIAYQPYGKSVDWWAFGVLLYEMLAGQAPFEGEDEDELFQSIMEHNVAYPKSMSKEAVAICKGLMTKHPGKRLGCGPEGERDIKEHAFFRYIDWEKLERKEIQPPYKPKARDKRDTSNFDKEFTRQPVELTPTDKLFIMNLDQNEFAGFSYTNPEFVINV
Rho-associated protein kinase 1 (Homo sapiens), sequence (Q13464 2-1354 limits assumed): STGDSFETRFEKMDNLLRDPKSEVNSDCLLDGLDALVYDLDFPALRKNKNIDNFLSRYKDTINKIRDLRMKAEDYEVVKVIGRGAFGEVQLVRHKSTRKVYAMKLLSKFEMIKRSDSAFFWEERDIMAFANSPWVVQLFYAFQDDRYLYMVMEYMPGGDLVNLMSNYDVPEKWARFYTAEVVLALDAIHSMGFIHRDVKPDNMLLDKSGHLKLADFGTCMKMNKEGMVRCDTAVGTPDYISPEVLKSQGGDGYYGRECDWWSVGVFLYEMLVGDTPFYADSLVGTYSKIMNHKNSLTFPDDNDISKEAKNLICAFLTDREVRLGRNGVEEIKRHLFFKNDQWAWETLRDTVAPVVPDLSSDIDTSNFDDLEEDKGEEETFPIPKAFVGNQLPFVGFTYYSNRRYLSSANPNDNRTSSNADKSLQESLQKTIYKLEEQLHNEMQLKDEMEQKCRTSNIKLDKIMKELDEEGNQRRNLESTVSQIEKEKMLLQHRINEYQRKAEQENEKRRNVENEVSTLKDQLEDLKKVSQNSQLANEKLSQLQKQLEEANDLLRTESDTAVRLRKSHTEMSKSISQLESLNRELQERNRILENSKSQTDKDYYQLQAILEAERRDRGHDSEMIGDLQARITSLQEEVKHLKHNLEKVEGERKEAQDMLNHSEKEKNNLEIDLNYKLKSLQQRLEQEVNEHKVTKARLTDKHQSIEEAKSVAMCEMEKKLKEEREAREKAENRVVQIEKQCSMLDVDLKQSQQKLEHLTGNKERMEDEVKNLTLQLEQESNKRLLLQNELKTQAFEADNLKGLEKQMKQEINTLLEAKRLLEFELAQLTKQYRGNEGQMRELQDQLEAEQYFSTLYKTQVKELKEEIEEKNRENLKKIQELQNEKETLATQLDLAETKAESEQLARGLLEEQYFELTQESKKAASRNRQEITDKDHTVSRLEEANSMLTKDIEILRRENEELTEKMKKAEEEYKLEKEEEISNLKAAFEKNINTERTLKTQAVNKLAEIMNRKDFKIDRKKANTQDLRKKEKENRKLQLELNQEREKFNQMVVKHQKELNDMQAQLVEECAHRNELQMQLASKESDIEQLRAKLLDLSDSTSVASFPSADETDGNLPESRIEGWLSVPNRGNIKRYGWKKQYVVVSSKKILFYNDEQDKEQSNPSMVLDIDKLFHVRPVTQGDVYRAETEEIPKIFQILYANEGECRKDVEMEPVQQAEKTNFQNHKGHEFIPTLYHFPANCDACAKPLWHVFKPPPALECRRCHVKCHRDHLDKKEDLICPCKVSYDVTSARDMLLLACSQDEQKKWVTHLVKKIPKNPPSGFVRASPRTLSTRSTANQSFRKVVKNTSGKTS

In the case of `CCS(=O)(=O)c1ccc(OC)c(Nc2ncc(-c3cccc(-c4ccccc4F)c3)o2)c1`, the inhibition (in general, the change of the read-out against control, counted positive when it falls) is 0.81% in assay [1]; 1.05% in [2]; 3.5% in assay [3]; -0.12% in [4]; 2.52% in [5]; -0.13% in assay [6]. The inhibition in assay [7] stood at 1.06%; in [8], 1.19%; in assay [9] it was 1.23%; in assay [10] it was 1.33%; in assay [11], 1.19%; in assay [12], 1.19%. Further, the inhibition in assay [13] turned out to be 1.54%; in [14] it was 0.11%; in assay [15], 3.03%; in assay [16], 1.57%; in assay [17] it was 2.1%; in assay [18], 0.93%. Besides, the inhibition was 0.98% in [19] and -2.02% in assay [20].
For `COc1cc(Nc2ncc(-c3ccccc3)o2)cc(OC)c1OC`, the inhibition is 1.46% in [1]; 0.32% in assay [2]; 0.77% in assay [3]; -0.7% in assay [4]; -0.9% in assay [5]; 0.3% in [6]. Moreover, the inhibition is 2.2% in assay [7]; -0.66% in assay [8]; -1.47% in [9]; -0.6% in assay [10]; -0.05% in assay [11]; -1.81% in assay [12]. The inhibition in [13] was -1.6%; in assay [14], 1.84%; in [15], 1.3%; in assay [16], -0.12%; in [17] it was 1.47%; in assay [18], 0.22%. Besides, the inhibition in assay [19] was 0.75%; in assay [20] it was 0.49%.
